# Measured values published in PubChem BioAssay.
# Active and inactive are the calls of the source.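 The calls were made as follows: active = z-score of at least 1.8 in each of two replicates, scored against plate mean and spread of sample wells; inactive = the rest.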
# Assay: viability rescue of complex I mutant cybrids, primary screen, cell-based, galactose medium, ATP luminescence (AID 1645843);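 also: positive z means more ATP and so rescue of galactose-driven cybrid death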
# Conditions: complex I mutant cybrid cells, 72 h, stronger effect = higher value
row,SMILES,z-score
1,CC(C)(C)CN1CCN(CC2CC2)C(CCO)C1 (stereo unspecified),0.35 (inactive)
2,O=C1CC(C(=O)N2CCc3sccc3C2)c2cc(F)ccc2N1 (stereo unspecified),4.16 (active)
3,CCC1(CC)CC1C(=O)N1CCC(n2cc(C3CCCCC3)nn2)CC1 (stereo unspecified),0.07 (inactive)
4,Cc1nc2cc(C(=O)N3CCN(C)C(=O)C3)ccc2s1,-0.24 (inactive)
5,Cc1ccc2c(=O)n(C3CC(C)(C)NC(C)(C)C3)cnc2c1C,-0.535 (inactive)
6,CC[C@H](C)[C@H](N)C(=O)N1CCC(Cn2cc(-c3ccc(F)cc3)nn2)CC1,-0.33 (inactive)
7,Cc1cccc2c(C(=O)N(C)C(C)C)cc(-c3cnc(-c4cccnc4)nc3)nc12,-0.13 (inactive)
8,CCCCC1C(=O)N(C)CCN1C(=O)Nc1nnc(C(C)(C)C)s1 (stereo unspecified),-0.33 (inactive)
9,CNCc1cn(C2CCN(CCC(C)CCCC(C)(C)O)CC2)nn1 (stereo unspecified),-0.56 (inactive)
10,CC1(C(=O)N2CCC(n3cc(C(C)(C)C)nn3)CC2)CCCO1 (stereo unspecified),-0.79 (inactive)
11,CC(CCN1CCC(n2cc(CCO)nn2)CC1)CC(C)(C)C (stereo unspecified),-0.485 (inactive)
12,O=C(CC1CCCCCC1)N1CCC(Cn2cc(C3CC3)nn2)CC1,-0.55 (inactive)
13,COC(=O)c1ccccc1C(=O)N1CCNC(=O)C1Cc1ccccc1 (stereo unspecified),-0.485 (inactive)
14,CC(=O)c1c(C)cc(C)c(CNC(C)CCCC(C)(C)O)c1C (stereo unspecified),-0.52 (inactive)
15,O=C(C(=O)N1CCCCC1c1nc2ccc(F)cc2[nH]1)c1ccccc1 (stereo unspecified),0.05 (inactive)
16,COc1cc(C)c(CNC(C)CCCC(C)(C)O)c(C)c1C (stereo unspecified),-0.435 (inactive)
